Consider eight compounds from the supplement of paper PMC3414501.

Each structure is given as a SMILES string. Counter-ions that a name gives are not always drawn.

Experiment [1] relates to S. cerevisiae SK1 pCDA2-eGFP (USY613), sporulating. Kind of experiment: CDA2-GFP sporulation assay sensitivity score (z-score vs DMSO controls); higher = stronger inhibition of sporulation, active = hit call of the paper.
Experiment [2] concerns S. cerevisiae AD1-9 (efflux-pump deficient), vegetative growth in YPD. Kind of experiment: growth sensitivity score (doubling time z-score vs DMSO controls); higher = slower growth, strongly negative scores also mark growth inhibition (complete suppression), active = hit call of the paper. In outline:
(§1)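 Rich medium in microtiter plates was seeded with Saccharomyces cerevisiae strains BY4741 and AD1-9 at an OD600 of 0.065, and compounds were added as a 1:100 dilution of DMSO stock. A Tecan GENios reader recorded optical density every 15 min for 24 hours, with eight solvent-only wells in each experiment. Average doubling time was the time to reach a set generation point divided by generation number. The growth sensitivity score was the compound mean minus the solvent-only mean, divided by the solvent-only standard deviation.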

Experiment [3] has as its system S. cerevisiae BY4741 (wild-type), vegetative growth in YPD. Described as above. In outline:
as §1
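For CDA2-GFP sporulation assay sensitivity score (z-score vs DMSO controls) in this document: active if sensitivity score above 5.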

Consider `O=C(O)CCNC(=O)c1ccc(/N=N/c2ccc(O)c(C(=O)O)c2)cc1` [Balsalazide] (stock concentration (mM, diluted 1:100): 10), for which, in experiment [1], the “CDA2-GFP sporulation assay sensitivity score” value is 1.1 (inactive). Further, the growth sensitivity score is -1.86 (inactive) in experiment [2] and -1.09 (inactive) in experiment [3].

On to `CN(C/C=C/C#CC(C)(C)C)Cc1cccc2ccccc12` [Terbinafine hydrochloride] (stock concentration (mM, diluted 1:100): 8.9), for which the “CDA2-GFP sporulation assay sensitivity score” value in experiment [1] was -2.07 (inactive). In addition, the growth sensitivity score in experiment [2] is 30.1 (active); in experiment [3] it was 93.8 (active).

As for `CC(C)(C)NCC(O)c1ccc(O)c(CO)c1` (centres undefined) [Salbutamol sulfate] (stock concentration (mM, diluted 1:100): 9.7), the “CDA2-GFP sporulation assay sensitivity score” value in experiment [1] is -0.05 (inactive). Besides, the growth sensitivity score in experiment [2] is -1.51 (inactive); in experiment [3] it was -0.62 (inactive).

With `O=C(CCCN1CCC(O)(c2ccc(Cl)cc2)CC1)c1ccc(F)cc1` [Haloperidol] (stock concentration (mM, diluted 1:100): 10), the “CDA2-GFP sporulation assay sensitivity score” value in experiment [1] was 8.19 (active). Besides, the growth sensitivity score is 22.7 (active) in experiment [2] and 5.41 (active) in experiment [3].

Consider `NC(N)=Nc1nc(CSCC/C(N)=N/S(N)(=O)=O)cs1` [Famotidine] (stock concentration (mM, diluted 1:100): 10), for which, in experiment [1], the “CDA2-GFP sporulation assay sensitivity score” value is 0.3 (inactive). For the same compound, the growth sensitivity score in experiment [2] is -2.06; in experiment [3], -0.98 (inactive).

As to `CCN1CCN(c2cc3c(cc2F)c(=O)c(C(=O)O)cn3C2CC2)CC1` [Enrofloxacin] (stock concentration (mM, diluted 1:100): 10), the “CDA2-GFP sporulation assay sensitivity score” value in experiment [1] was 2.66 (inactive). The growth sensitivity score in experiment [2] was 37.5 (active); in experiment [3] it was 3.15 (active).

Turning to `O=c1ncc(F)c[nH]1` [5-Fluoro-2-Pyrimidone] (stock concentration (mM, diluted 1:100): 10), in experiment [1], the “CDA2-GFP sporulation assay sensitivity score” value is 0.54 (inactive). Moreover, the figures for the growth sensitivity score in experiment [2] and in experiment [3] were -0.92 (inactive) and -2.08, respectively.

Regarding `CC1CNc2c(cccc2S(=O)(=O)N[C@@H](CCCNC(=N)N)C(=O)N2CC[C@@H](C)C[C@@H]2C(=O)O)C1` (some centres undefined) [Argatroban] (stock concentration (mM, diluted 1:100): 10.1), in experiment [1], the “CDA2-GFP sporulation assay sensitivity score” value is -1.04 (inactive). Further, the growth sensitivity score in experiment [2] was -2.07; in experiment [3] it was -0.6 (inactive).
